Among all 2,100 compounds or so, about 670 (32%) were called active. Not shown: some 50% with an inconclusive outcome. The call rests on the fitted dose curve; in most records, active means well fitted inhibition curve with a large enough effect; inconclusive means small, poorly fitted or top-dose-only effect; inactive means no such curve, though single readings can be large or run the other way. The list shows a part of the results.
assay: CMV-Luciferase Counterscreen for Inhibitors of ATXN expression; conditions: HEK-293 CMV-luciferase reporter, luminescence, 24 h; series mostly up to 57.5 µM; further: nearly all actives have a fitted effect of over 55% in size
On the % scale 0 is the no-effect control and ±100 the full control effect; potency means the concentration at half of the fitted maximal effect.

Row | Structure (SMILES) | Potency | activity change, negative = inhibition
1 | O=C(Nc1ccc(Br)cc1)c1cccc(OC(=S)N2CCOCC2)c1 | 2 µM (active) | –
2 | FC(F)(F)c1ccc(N2CCN(c3cc(-c4ccccc4)nc4ncnn34)CC2)nc1 | 1.58 µM (active) | –
3 | NC(Cc1ccc(F)cc1)c1csc(Nc2cc(NCc3ccco3)ncn2)n1 (centres undefined) | – | 0.881% [at 11.4 µM] (inactive)
4 | Cc1cc(C)c(S(=O)(=O)/N=C2\C=C(Nc3ccc(C(=O)O)cc3)C(=O)c3ccccc32)c(C)c1 | 1.58 µM (active) | –
5 | NC(Cc1ccc(Cl)cc1)c1csc(Nc2nccc(C(F)(F)F)n2)n1 (centres undefined) | inactive | –
6 | OC1(c2ccc(Cl)cc2)CCN(Cc2c[nH]c3ccccc23)CC1 | – | -23.5% [at 11.4 µM] (inactive)
7 | Cc1cccc(OCCCC(=O)Nc2nccs2)c1 | – | 249% [at 11.4 µM] (inactive)
8 | Oc1c(C(Nc2cccc(C(F)(F)F)c2)c2ccncc2)ccc2cccnc12 (centres undefined) | 3.98 µM (active) | –
9 | COc1ccc(C(=O)/C=C/c2cccc(OCc3ccccc3)c2)cc1CSCC(=O)O | – | -3.73% [at 11.4 µM] (inactive)
10 | CC(C)N(C(=O)COC(=O)c1ccccc1C(=O)c1ccc(Cl)c([N+](=O)[O-])c1)C(C)C | – | -18% [at 11.4 µM] (inactive)
11 | Cc1onc(-c2c(F)cccc2Cl)c1C(=O)Nc1nnc(C(F)(F)F)s1 | 1.41 µM (active) | –
12 | N#C/C(=C\Nc1ccc2cn[nH]c2c1)c1nc(-c2ccc(Cl)cc2)cs1 | – | 11% [at 11.4 µM] (inactive)
13 | CCc1ccc(-n2cc(-c3ccc(F)cc3)[n+]3c2SCCC3)cc1 | 17.8 µM (active) | –
14 | CCN1CCS/C1=C\C=C\C1=[N+](CC)CCS1 | 3.98 µM (active) | –
15 | COc1ccc(CNC(=O)CSc2nc(-c3ccccc3)cc(-c3cccs3)c2C#N)cc1 | – | 16% [at 11.4 µM] (inactive)
16 | O=C(N/N=C/c1ccccc1O)C1CC(=O)N(c2ccc(Cl)cc2)C1 (centres undefined) | 0.631 µM (active) | –
17 | CCCCC(=O)NC(c1ccccc1Cl)c1ccc2cccnc2c1O (centres undefined) | 2.51 µM (active) | –
18 | CC(Oc1ccc(F)cc1)C(=O)Nc1nc(-c2ccccn2)cs1 (centres undefined) | 2.51 µM (active) | –
19 | Nc1ccn([C@@H]2O[C@H](CO)[C@@H](O)C2O)c(=O)n1 (some centres undefined) | 2.51 µM (active) | –
20 | Cn1c(=O)c(C#N)c(-c2ccc(F)cc2)c2cc(C(=O)c3cc(Cl)cc(Cl)c3O)cnc21 | 3.55 µM (active) | –

Row | Structure (SMILES) | Potency | activity change, negative = inhibition
21 | O=C(Nc1ccc2oc(=O)ccc2c1)c1ccc(-c2cccc(Cl)c2)o1 | inactive | –
22 | OCCNc1c2ccccc2nc2ccccc12 | 20 µM (active) | –
23 | Cc1cc(C)cc(C(=O)N(NC(=O)Nc2ccc(Cl)cc2)C(C)(C)C)c1 | 22.4 µM (active) | –
24 | CCC1=C(CC2NCCc3ccccc32)CC2c3cc(OC)c(OC)cc3CCN2C1 (centres undefined) | 14.1 µM (active) | –
25 | O=C(Nc1cccc2cccnc12)c1csc(COCCO)n1 | inactive | –
26 | CC(C)[C@H](CO)Nc1nc(NCc2ccc(S(N)(=O)=O)cc2)c2ncn(C(C)C)c2n1 | – | 41.8% [at 11.4 µM] (inactive)
27 | O=C(CN1CCOCC1)N/N=C/c1c(O)ccc2ccccc12 | 8.91 µM (active) | –
28 | O=C(CCCN1C(=O)S/C(=C\c2ccccc2)C1=O)NNC(=O)c1ccccc1O | 2.24 µM (active) | –
29 | Cc1cccc(NC2=Nc3ccccc3N3C2=Nc2c(c(C)nn2-c2ccccc2)C3c2ccc(O)c(O)c2)c1 (centres undefined) | – | -12.9% [at 11.4 µM] (inactive)
30 | COc1cc(C(=O)O/N=C(\N)Cc2ccc([N+](=O)[O-])cc2)cc(OC)c1OC | – | -6.35% [at 11.4 µM] (inactive)
31 | CCOP(=O)(OCC)C(Cc1ccccc1)N=C(c1ccccc1)c1ccccc1 (centres undefined) | 22.4 µM (active) | –
32 | CCOC(=O)c1cnc(-n2nc(C)cc2C)nc1NC1CCCC1 | 1.78 µM (active) | –
33 | CC(=O)c1cccc(-c2cnc3c(NC=O)cc(-c4ccccc4F)cn23)c1 | – | -18.2% [at 11.4 µM] (inactive)
34 | CNc1nc2c(N)ncnc2n1[C@H]1O[C@@H](CO)[C@H](O)[C@@H]1O | – | 119% [at 11.4 µM] (inactive)
35 | CCCCOc1ccccc1NC(=O)Cn1c(-c2nonc2N)nc2ccccc21 | inactive | –
36 | CCCCC(=O)NC(c1ccccc1OC)c1ccc2cccnc2c1O (centres undefined) | 2.82 µM (active) | –
37 | COc1ccc(CC(N)c2csc(NC(=O)c3cccc(OC(F)(F)F)c3)n2)cc1 (centres undefined) | 28.2 µM (active) | –
38 | Cc1ccc(C)c(S(=O)(=O)N2CCN(c3ncnc4sccc34)CC2)c1 | 1.41 µM (active) | –
39 | Cc1cccn2c(=O)c3cc(C(=O)NCCc4ccccc4)c(=N)n(CCCn4ccnc4)c3nc12 | inactive | –
40 | CCn1c2ccccc2c2cc(NC(=O)COC(=O)c3cc(S(=O)(=O)N4CCCCC4)ccc3Cl)ccc21 | – | 4.24% [at 11.4 µM] (inactive)

Row | Structure (SMILES) | Potency | activity change, negative = inhibition
41 | Cc1ccccc1C(=O)N1CCN(c2ccc(NC(=O)c3ccc4c(c3)OCCO4)cc2)CC1 | 2.24 µM (active) | –
42 | O=C(CSc1ccc2ccccc2c1)Nc1nc2ccccc2[nH]1 | – | 78.8% [at 11.4 µM] (inactive)
43 | CCCC(=O)NC(c1ccc(Cl)cc1Cl)c1ccc2cccnc2c1O (centres undefined) | 2.51 µM (active) | –
44 | COc1ccc(/C=C/C(=O)Nc2ccc(C)c(S(=O)(=O)N3CCOCC3)c2)cc1 | 10 µM (active) | –
45 | O=C(N/N=C/c1sc(N2CCOCC2)nc1-c1ccccc1)c1ccccc1O | 12.6 µM (active) | –
46 | O=C(/C=C/c1ccc(Cl)cc1)Nc1ccc(CN2CCOCC2)cc1 | 3.16 µM (active) | –
47 | Cc1ccnc(NC(=O)CCCc2c[nH]c3ccccc23)c1 | – | 484% [at 11.4 µM] (inactive)
48 | O=[N+]([O-])c1ccc(O)c(/C=N/Nc2ncnc3c2cnn3-c2ccccc2)c1 | 1.58 µM (active) | –
49 | CN(C)c1ccc(C(=O)N/N=C/c2cc(Br)cc(Br)c2O)cc1 | 3.16 µM (active) | –
50 | COc1ccccc1N1CCN(c2ccnc3cc(Cl)ccc23)CC1 | 10 µM (active) | –
51 | NC(=O)c1cccc(-c2ccnc3c2CC(C(=O)Nc2cccc(C(F)(F)F)c2)O3)c1 (centres undefined) | 3.98 µM (active) | –
52 | CCC1=C(OC(=O)N(CC)CC)N2C(=O)OC(=NCCc3c[nH]c4ccccc34)[C@]2(Cc2ccccc2)[C@H]2C1=CC[C@H]1C(=O)N(c3ccccc3)C(=O)[C@H]12 | inactive | –
53 | O=C(NC1CCN(Cc2ccccc2)CC1)c1cccc(S(=O)(=O)Nc2ccc(SC(F)F)cc2)c1 | 14.1 µM (active) | –
54 | Cc1ccc(C)c(/C=C/C(=O)c2ccccc(=O)c2O)c1 | inactive | –
55 | COc1c(C)cccc1C(=O)Nc1ccc(N2CCN(C(=O)c3ccccc3C)CC2)cc1 | 15.8 µM (active) | –
56 | O=C1c2cc(Cl)ccc2-c2c(O)cc(Cl)cc21 | inactive | –
57 | O=C(N/N=C/c1c(O)ccc2ccccc12)c1ccc(CO)nc1 | 8.91 µM (active) | –
58 | C(=N\Nc1ccc2nncn2n1)/c1ccccn1 | 17.8 µM (active) | –
59 | Cc1cc(N2CCN(C)CC2)ccc1NC(=O)c1ccc(-c2ccc(Cl)cc2)o1 | inactive | –

— PubChem BioAssay AID1745847 (National Center for Advancing Translational Sciences (NCATS), 2022)
